Source: the supplement of paper PMC10849652
Of roughly 7,900 targets only a part is listed; those with a hit were picked by preference. About 0.6% of all pairs of compound and target were hits.

Assays:
Experiment in all cases: log2 fold change, soluble protein after heating vs DMSO (PISA); higher = thermal stabilisation; K562 cells, 10 uM, 30 min; active = over 0.2 and 3.5 SD of the protein, either way, in both replicates (recomputed)
saracatinib = compound: CN1CCN(CCOc2cc(OC3CCOCC3)c3c(Nc4c(Cl)ccc5c4OCO5)ncnc3c2)CC1 [saracatinib]
How it was run: (§1)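 K562 cells (2×10^6 cells/mL) were treated with 10 μM compound for 30 min, and aliquots were heated for 3 min over 48°C-58°C. Pooled aliquots were extracted in PBS with 0.5% NP-40 at 4°C, and the supernatant after 21,000xg for 90 min was measured by TMTpro 16plex LC-MS/MS with channel sums equalised. Reported thermal stability, relative to control samples and from duplicates, is a log2 fold change.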

sotrastaurin = compound: CN1CCN(c2nc(C3=C(c4c[nH]c5ccccc45)C(=O)NC3=O)c3ccccc3n2)CC1 [sotrastaurin]
How it was run: as §1

alvocidib = compound: CN1CC[C@H](c2c(O)cc(O)c3c(=O)cc(-c4ccccc4Cl)oc23)[C@H](O)C1 [alvocidib]
How it was run: as §1

Tubastatin A = compound: CN1CCc2c(c3ccccc3n2Cc2ccc(C(=O)NO)cc2)C1 [Tubastatin A]
How it was run: as §1

[1] = compound: CNC(=O)C1=CC=CC=C1NC2=NC(=NC=C2Cl)NC3=C(C=C(C=C3)N4CCOCC4)OC
How it was run: as §1

defactinib = compound: CNC(=O)c1ccc(Nc2ncc(C(F)(F)F)c(NCc3nccnc3N(C)S(C)(=O)=O)n2)cc1 [defactinib]
How it was run: as §1

rucaparib = compound: CNCc1ccc(-c2[nH]c3cc(F)cc4c3c2CCNC4=O)cc1 [rucaparib]
How it was run: as §1

[2] = compound: CNc1nc(-c2ccc3c(N)n[nH]c3c2)cc(N2C[C@@H](C(=O)NC3CCCCC3)CC[C@H]2C)n1
How it was run: as §1

encorafenib = compound: COC(=O)N[C@@H](C)CNc1nccc(-c2cn(C(C)C)nc2-c2cc(Cl)cc(NS(C)(=O)=O)c2F)n1 [encorafenib]
How it was run: as §1

[3] = compound: COC(=O)[C@H](CCSC)NC(=O)C1=C(C=C(C=C1)NC[C@H](CS)N)C2=CC=CC=C2
How it was run: as §1

Measured: log2 fold change

RNF220 (UniProt Q5VTB9)
Chain of UniProt Q5VTB9 (Q5VTB9 whole entry, looked up): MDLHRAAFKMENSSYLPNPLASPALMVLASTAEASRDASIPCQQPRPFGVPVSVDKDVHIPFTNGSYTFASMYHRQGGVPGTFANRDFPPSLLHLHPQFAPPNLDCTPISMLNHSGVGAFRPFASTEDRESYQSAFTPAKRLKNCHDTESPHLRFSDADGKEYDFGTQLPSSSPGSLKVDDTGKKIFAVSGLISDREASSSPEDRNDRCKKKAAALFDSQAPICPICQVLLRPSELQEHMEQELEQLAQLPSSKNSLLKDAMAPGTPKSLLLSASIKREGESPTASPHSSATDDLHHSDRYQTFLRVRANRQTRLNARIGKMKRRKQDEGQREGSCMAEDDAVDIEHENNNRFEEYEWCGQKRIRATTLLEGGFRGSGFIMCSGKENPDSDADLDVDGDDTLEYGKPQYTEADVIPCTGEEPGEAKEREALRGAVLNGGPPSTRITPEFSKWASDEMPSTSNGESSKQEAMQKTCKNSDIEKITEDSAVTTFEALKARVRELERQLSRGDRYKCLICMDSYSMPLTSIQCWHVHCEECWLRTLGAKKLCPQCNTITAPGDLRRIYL
inactive: saracatinib 0.012 | sotrastaurin 0.022 | alvocidib -0.066 | Tubastatin A 0.066 | [1] -0.008 | defactinib -0.059 | rucaparib -0.043 | [2] -0.038 | encorafenib 0.031 | [3] 0.015

RAB8B (UniProt Q92930)
Chain of UniProt Q92930 (Q92930 whole entry, looked up): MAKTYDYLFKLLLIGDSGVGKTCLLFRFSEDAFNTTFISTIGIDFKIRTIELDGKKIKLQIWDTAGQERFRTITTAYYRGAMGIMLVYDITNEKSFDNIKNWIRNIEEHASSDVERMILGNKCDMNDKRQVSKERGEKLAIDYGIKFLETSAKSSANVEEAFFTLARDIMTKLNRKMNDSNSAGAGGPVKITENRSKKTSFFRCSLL
inactive: saracatinib 0.084 | sotrastaurin -0.058 | alvocidib -0.098 | Tubastatin A -0.054 | [1] 0.006 | defactinib -0.004 | rucaparib -0.014 | [2] 0.056 | encorafenib -0.062 | [3] -0.06

RPS14 (UniProt P62263)
inactive: saracatinib 0.027 | sotrastaurin -0.003 | alvocidib 0.166 | Tubastatin A 0.123 | [1] 0.056 | defactinib 0.113 | rucaparib 0.107 | [2] 0.069 | encorafenib 0.013 | [3] -0.084

RSL1D1 (UniProt O76021)
inactive: saracatinib -0.086 | sotrastaurin 0.05 | alvocidib 0.481 | Tubastatin A 0.06 | [1] 0.004 | rucaparib 0.359 | [2] 0.097 | encorafenib 0.117 | [3] 0.079
active: defactinib 0.83

SLC19A1 (UniProt P41440)
inactive: saracatinib 0.012 | sotrastaurin -0.173 | alvocidib 0.06 | Tubastatin A -0.021 | [1] -0.035 | defactinib -0.061 | rucaparib -0.179 | [2] -0.048 | encorafenib 0.041 | [3] -0.003

RPS15 (UniProt P62841)
inactive: saracatinib -0.02 | sotrastaurin 0.07 | alvocidib 0.325 | Tubastatin A 0.087 | [1] 0.04 | defactinib 0.233 | rucaparib 0.226 | [2] 0.061 | encorafenib 0.028 | [3] 0.06

SAFB2 (UniProt Q14151)
inactive: saracatinib -0.055 | sotrastaurin -0.028 | alvocidib 0.149 | Tubastatin A -0.048 | [1] -0.022 | defactinib 0.144 | rucaparib 0.1 | [2] -0.067 | encorafenib 0.029 | [3] -0.005

RECQL (UniProt P46063)
inactive: saracatinib 0.053 | sotrastaurin -0.012 | alvocidib -0.073 | Tubastatin A 0.021 | [1] 0.061 | defactinib -0.071 | rucaparib -0.002 | [2] -0.013 | encorafenib 0.026 | [3] -0.026

RBM26 isoform 2 (UniProt Q5T8P6)
Chain of UniProt Q5T8P6 (Q5T8P6 whole entry, looked up): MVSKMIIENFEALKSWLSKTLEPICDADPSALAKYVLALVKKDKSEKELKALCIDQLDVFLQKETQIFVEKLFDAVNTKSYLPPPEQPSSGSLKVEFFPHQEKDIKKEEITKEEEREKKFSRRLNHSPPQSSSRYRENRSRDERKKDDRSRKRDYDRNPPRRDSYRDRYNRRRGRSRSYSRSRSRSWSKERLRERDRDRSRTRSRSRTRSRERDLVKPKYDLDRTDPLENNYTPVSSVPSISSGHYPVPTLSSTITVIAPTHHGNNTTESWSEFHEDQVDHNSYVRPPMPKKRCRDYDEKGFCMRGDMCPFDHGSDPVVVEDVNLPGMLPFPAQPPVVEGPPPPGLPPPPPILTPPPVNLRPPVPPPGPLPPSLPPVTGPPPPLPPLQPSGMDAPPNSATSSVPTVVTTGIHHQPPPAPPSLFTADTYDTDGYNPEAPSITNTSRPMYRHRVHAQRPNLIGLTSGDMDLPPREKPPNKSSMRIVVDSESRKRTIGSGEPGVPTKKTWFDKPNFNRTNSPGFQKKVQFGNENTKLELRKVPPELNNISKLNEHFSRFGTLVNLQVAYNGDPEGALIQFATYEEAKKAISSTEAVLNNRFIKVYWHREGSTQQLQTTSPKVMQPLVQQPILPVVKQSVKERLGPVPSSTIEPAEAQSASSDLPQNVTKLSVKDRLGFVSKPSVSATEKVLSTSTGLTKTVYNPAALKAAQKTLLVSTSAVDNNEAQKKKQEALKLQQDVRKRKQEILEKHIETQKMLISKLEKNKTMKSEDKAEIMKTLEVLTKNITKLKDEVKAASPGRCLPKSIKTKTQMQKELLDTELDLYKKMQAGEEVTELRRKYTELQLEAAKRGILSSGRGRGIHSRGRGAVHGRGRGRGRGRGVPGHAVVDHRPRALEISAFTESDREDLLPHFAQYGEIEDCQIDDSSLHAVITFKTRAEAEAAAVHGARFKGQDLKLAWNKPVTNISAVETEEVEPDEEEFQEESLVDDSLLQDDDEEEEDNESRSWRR
inactive: saracatinib -0.01 | sotrastaurin -0.193 | alvocidib -0.226 | Tubastatin A 0.094 | [1] -0.074 | rucaparib -0.039 | [2] 0.025 | encorafenib 0.03 | [3] -0.032
active: defactinib -0.489

RBM39 (UniProt Q14498)
inactive: saracatinib -0.027 | sotrastaurin -0.089 | alvocidib 0.028 | Tubastatin A 0.026 | [1] -0.303 | defactinib -0.16 | rucaparib 0.072 | [2] -0.183 | encorafenib 0.08 | [3] 0.011

RIPK1 (UniProt Q13546)
inactive: saracatinib -0.197 | sotrastaurin -0.208 | alvocidib -0.047 | Tubastatin A 0.017 | [1] 0.191 | defactinib 0.028 | rucaparib 0.161 | [2] 0.212 | encorafenib 0.073 | [3] -0.097

SDCBP (UniProt O00560)
Chain of UniProt O00560 (O00560 whole entry, looked up): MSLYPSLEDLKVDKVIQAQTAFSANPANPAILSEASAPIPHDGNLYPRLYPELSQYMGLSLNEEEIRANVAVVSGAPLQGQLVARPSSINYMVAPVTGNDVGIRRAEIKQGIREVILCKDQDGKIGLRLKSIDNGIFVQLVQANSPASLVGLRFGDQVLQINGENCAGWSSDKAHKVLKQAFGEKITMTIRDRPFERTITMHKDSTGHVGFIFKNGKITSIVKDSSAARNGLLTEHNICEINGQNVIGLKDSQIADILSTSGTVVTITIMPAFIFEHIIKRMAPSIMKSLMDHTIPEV
inactive: saracatinib -0.012 | sotrastaurin 0.021 | alvocidib -0.096 | Tubastatin A 0.025 | [1] 0.007 | defactinib 0.042 | rucaparib 0.117 | encorafenib 0.06 | [3] -0.001
active: [2] -0.541

RABGAP1L isoform 3 (UniProt Q5R372)
inactive: saracatinib 0.063 | sotrastaurin -0.042 | alvocidib -0.001 | Tubastatin A -0.059 | [1] 0.018 | defactinib -0.055 | rucaparib -0.05 | [2] -0.005 | encorafenib 0.078 | [3] 0.035

RBIS (UniProt Q8N0T1)
Chain of UniProt Q8N0T1 (Q8N0T1 whole entry, looked up): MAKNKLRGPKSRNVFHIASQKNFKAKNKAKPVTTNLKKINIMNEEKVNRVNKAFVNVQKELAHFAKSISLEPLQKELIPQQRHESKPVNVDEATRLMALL
inactive: saracatinib 0.054 | sotrastaurin -0.002 | alvocidib 0.059 | Tubastatin A 0.037 | [1] -0.026 | defactinib 0.058 | rucaparib -0.048 | [2] -0.037 | encorafenib 0.022 | [3] 0.03

RAB33B (UniProt Q9H082)
inactive: saracatinib 0.158 | sotrastaurin 0.057 | alvocidib 0.038 | Tubastatin A 0.013 | [1] -0.01 | defactinib -0.005 | rucaparib 0.035 | [2] -0.031 | encorafenib 0 | [3] 0.032

SCO2 (UniProt O43819)
Chain of UniProt O43819 (O43819 whole entry, looked up): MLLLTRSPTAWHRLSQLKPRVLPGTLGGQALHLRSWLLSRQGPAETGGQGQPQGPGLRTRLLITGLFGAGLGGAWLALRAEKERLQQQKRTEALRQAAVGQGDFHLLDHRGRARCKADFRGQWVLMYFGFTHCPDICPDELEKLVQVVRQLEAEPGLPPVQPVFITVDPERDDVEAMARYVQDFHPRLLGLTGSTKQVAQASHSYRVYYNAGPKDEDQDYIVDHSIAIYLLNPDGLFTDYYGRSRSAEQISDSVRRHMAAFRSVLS
inactive: saracatinib 0.034 | sotrastaurin 0.087 | alvocidib 0.006 | Tubastatin A 0.016 | [1] -0.042 | defactinib 0.017 | rucaparib 0.087 | [2] -0.004 | encorafenib 0.003 | [3] -0.124

RNPS1 (UniProt Q15287)
inactive: saracatinib 0.036 | sotrastaurin 0.013 | alvocidib -0.016 | Tubastatin A 0.107 | [1] -0.243 | defactinib -0.067 | rucaparib 0.023 | [2] -0.026 | encorafenib -0.033 | [3] -0.019

RHOXF2 (UniProt Q9BQY4)
inactive: saracatinib 0.015 | sotrastaurin -0.002 | alvocidib 0.011 | Tubastatin A 0.042 | [1] -0.021 | defactinib 0.008 | rucaparib 0.09 | [2] -0.074 | encorafenib -0.018 | [3] 0.066

RNF2 (UniProt Q99496)
Chain of UniProt Q99496 (Q99496 whole entry, looked up): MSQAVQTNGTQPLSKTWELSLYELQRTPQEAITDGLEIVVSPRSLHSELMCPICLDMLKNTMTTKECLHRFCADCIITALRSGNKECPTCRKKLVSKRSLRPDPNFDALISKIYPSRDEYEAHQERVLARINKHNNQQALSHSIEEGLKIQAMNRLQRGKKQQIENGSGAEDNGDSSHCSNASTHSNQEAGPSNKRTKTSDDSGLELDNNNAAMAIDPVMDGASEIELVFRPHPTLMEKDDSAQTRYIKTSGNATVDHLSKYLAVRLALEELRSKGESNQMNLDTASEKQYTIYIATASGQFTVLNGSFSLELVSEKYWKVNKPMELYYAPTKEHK
inactive: saracatinib 0.025 | sotrastaurin -0.105 | alvocidib -0.149 | Tubastatin A 0.111 | [1] 0.091 | defactinib -0.029 | rucaparib -0.054 | [2] -0.059 | encorafenib 0.003 | [3] 0.1

SLC18B1 (UniProt Q6NT16)
Chain of UniProt Q6NT16 (Q6NT16 whole entry, looked up): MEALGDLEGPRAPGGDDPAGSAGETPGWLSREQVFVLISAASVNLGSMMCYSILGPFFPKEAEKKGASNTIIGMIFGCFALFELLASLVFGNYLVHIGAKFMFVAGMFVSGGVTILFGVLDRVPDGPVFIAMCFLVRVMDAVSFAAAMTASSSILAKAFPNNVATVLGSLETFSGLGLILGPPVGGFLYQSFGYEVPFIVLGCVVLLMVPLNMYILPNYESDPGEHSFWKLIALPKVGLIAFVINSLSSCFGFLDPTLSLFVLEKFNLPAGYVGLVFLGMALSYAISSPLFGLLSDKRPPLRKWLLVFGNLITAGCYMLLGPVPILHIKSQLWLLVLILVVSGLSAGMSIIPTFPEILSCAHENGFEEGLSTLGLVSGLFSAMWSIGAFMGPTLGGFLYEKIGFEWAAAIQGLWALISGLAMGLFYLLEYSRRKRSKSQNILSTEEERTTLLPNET
inactive: saracatinib 0.021 | sotrastaurin 0.023 | alvocidib 0.02 | Tubastatin A 0.04 | [1] 0.061 | defactinib 0.094 | rucaparib -0.012 | [2] -0.071 | encorafenib 0.012 | [3] 0.056

RAB3IL1 (UniProt Q8TBN0)
inactive: saracatinib 0.007 | sotrastaurin -0.02 | alvocidib 0.06 | Tubastatin A -0.02 | [1] 0.023 | defactinib -0.042 | rucaparib -0.005 | [2] 0.001 | encorafenib -0.03 | [3] -0.022

RHEB (UniProt Q15382)
inactive: saracatinib 0.047 | sotrastaurin 0.04 | alvocidib -0.008 | Tubastatin A -0.054 | [1] -0.032 | defactinib 0.002 | rucaparib -0.084 | [2] -0.011 | encorafenib 0.025 | [3] 0

RPS2 (UniProt P15880)
inactive: saracatinib -0.058 | sotrastaurin 0 | alvocidib 0.25 | Tubastatin A 0.059 | [1] 0.064 | defactinib 0.261 | rucaparib 0.153 | [2] 0.081 | encorafenib 0.07 | [3] 0.042

RPS6KA1 isoform 2 (UniProt Q15418)
Chain of UniProt Q15418 (Q15418 whole entry, looked up): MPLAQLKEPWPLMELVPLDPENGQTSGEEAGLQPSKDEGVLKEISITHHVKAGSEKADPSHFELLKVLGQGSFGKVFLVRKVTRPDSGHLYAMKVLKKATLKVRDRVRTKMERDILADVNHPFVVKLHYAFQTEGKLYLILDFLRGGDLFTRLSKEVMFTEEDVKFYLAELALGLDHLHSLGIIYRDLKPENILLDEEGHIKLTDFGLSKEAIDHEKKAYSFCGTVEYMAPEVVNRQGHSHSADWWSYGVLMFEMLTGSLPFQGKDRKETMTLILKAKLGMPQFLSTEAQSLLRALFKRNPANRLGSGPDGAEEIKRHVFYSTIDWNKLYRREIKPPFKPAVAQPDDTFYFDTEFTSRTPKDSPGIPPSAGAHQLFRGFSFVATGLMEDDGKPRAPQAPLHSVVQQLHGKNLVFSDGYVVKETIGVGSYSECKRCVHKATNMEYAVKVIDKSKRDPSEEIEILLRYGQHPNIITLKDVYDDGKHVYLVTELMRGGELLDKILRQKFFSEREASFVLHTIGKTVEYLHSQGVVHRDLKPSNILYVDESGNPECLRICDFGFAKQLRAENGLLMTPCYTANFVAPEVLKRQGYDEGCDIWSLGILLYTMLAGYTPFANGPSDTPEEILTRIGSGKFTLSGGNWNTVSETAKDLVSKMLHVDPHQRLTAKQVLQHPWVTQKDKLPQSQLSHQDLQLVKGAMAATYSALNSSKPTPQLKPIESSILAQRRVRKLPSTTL
inactive: saracatinib 0.02 | sotrastaurin -0.067 | alvocidib -0.012 | Tubastatin A 0.005 | [1] -0.088 | defactinib -0.258 | rucaparib -0.108 | [2] -0.101 | encorafenib -0.018 | [3] -0.015

RSPRY1 (UniProt Q96DX4)
Chain of UniProt Q96DX4 (Q96DX4 whole entry, looked up): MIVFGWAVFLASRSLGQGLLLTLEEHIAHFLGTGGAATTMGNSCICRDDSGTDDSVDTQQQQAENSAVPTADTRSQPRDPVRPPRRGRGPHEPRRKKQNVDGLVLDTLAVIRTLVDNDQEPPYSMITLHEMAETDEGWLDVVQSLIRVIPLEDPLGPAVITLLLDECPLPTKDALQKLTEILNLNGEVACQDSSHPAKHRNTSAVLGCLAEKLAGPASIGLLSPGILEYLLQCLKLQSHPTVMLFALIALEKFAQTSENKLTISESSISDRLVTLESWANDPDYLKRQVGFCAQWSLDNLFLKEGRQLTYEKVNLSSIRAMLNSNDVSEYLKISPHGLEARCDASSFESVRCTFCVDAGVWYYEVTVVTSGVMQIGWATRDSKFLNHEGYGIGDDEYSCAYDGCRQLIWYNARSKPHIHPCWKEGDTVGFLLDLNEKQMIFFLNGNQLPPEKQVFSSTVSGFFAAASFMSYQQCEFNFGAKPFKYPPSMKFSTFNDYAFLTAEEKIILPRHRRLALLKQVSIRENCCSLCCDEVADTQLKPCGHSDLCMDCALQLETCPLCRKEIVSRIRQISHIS
inactive: saracatinib -0.073 | sotrastaurin -0.01 | alvocidib 0.001 | Tubastatin A 0.009 | [1] -0.037 | defactinib 0.013 | rucaparib 0.118 | [2] 0.126 | encorafenib 0.04 | [3] 0.009

SCD (UniProt O00767)
inactive: saracatinib 0.066 | sotrastaurin 0.036 | alvocidib 0.049 | Tubastatin A -0.234 | [1] 0.024 | defactinib 0.025 | rucaparib -0.006 | [2] -0.164 | encorafenib 0.04 | [3] 0.045

REEP4 (UniProt Q9H6H4)
Chain of UniProt Q9H6H4 (Q9H6H4 whole entry, looked up): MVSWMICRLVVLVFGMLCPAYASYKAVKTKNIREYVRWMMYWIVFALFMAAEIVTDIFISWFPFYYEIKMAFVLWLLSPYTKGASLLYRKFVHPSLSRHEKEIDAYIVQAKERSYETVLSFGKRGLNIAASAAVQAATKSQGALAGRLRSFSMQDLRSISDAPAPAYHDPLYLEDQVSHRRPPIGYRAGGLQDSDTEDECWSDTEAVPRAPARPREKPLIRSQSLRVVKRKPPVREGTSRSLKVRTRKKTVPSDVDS
inactive: saracatinib 0.047 | sotrastaurin -0.068 | alvocidib 0.034 | Tubastatin A 0.018 | [1] -0.122 | defactinib 0.008 | rucaparib 0.086 | [2] -0.014 | encorafenib -0.013 | [3] -0.01

SEC31A (UniProt O94979)
inactive: saracatinib -0.086 | sotrastaurin -0.084 | alvocidib -0.006 | Tubastatin A 0.019 | [1] 0.043 | defactinib -0.036 | rucaparib 0.002 | [2] -0.015 | encorafenib 0.062 | [3] -0.03

RABGAP1L isoform 5 (UniProt Q5R372)
inactive: saracatinib -0.027 | sotrastaurin 0.017 | alvocidib -0.053 | Tubastatin A -0.056 | [1] -0.014 | [2] -0.071
